From the supplement of paper PMC6411743
± gives the standard deviation of the averaged measurements. For some assays here: Of roughly 5,400 targets only a part is listed; those with the largest changes were picked by preference. For some assays here: Of roughly 6,500 targets only a part is listed; those with the largest changes were picked by preference.

Experiments:
adenosine triphosphate = compound: Nc1ncnc2c1ncn2[C@@H]1O[C@H](COP(=O)(O)OP(=O)(O)OP(=O)(O)O)[C@@H](O)[C@H]1O [adenosine triphosphate]; test: NP40-soluble protein abundance relative to vehicle (solubility fold change) (ratio); higher = more soluble protein in presence of ATP
Method in brief: (§1)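 Jurkat crude lysate prepared with a Dounce homogeniser was treated at eight concentrations spanning 0.1 to 10 mM, 10 min at room temperature then 3 min at 37 °C. Solubilisation with 0.8% NP40 and benzonase and ultracentrifugation preceded TMT labelling of the supernatant for LC-MS/MS. Fold change against the detergent-processed vehicle was determined per replicate from vsn-normalised intensities, across three independent experiments.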

guanosine triphosphate = compound: Nc1nc2c(ncn2[C@@H]2O[C@H](COP(=O)(O)OP(=O)(O)OP(=O)(O)O)[C@@H](O)[C@H]2O)c(=O)[nH]1 [guanosine triphosphate]; test: NP40-soluble protein abundance relative to vehicle (solubility fold change) (ratio); higher = more soluble protein in presence of GTP
Method in brief: as §1

PPIL1 (UniProt Q9Y3C6)
Chain of UniProt Q9Y3C6 (Q9Y3C6 whole entry): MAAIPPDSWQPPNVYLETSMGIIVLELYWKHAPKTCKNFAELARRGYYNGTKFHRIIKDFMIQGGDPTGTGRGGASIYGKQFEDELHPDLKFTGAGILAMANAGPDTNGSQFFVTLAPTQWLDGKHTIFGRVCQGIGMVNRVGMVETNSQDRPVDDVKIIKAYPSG
NP40-soluble protein abundance (adenosine triphosphate; concentration: 1mM): 0.919 ± 0.019
NP40-soluble protein abundance (adenosine triphosphate; concentration: 2mM): 0.9512 ± 0.0074
NP40-soluble protein abundance (adenosine triphosphate; concentration: 4mM): 0.913 ± 0.034
NP40-soluble protein abundance (adenosine triphosphate; concentration: 6mM): 0.963 ± 0.031
NP40-soluble protein abundance (adenosine triphosphate; concentration: 8mM): 0.964 ± 0.016
NP40-soluble protein abundance (adenosine triphosphate; concentration: 10mM): 0.902 ± 0.065

CNOT7 (UniProt Q9UIV1)
Chain of UniProt Q9UIV1 (Q9UIV1 whole entry): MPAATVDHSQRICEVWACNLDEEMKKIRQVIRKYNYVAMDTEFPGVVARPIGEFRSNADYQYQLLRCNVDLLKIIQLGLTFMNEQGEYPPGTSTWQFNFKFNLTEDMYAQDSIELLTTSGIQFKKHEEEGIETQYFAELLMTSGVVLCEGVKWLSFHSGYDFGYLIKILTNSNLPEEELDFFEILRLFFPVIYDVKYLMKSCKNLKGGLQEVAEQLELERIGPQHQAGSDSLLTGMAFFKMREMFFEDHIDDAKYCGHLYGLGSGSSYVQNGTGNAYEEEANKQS
NP40-soluble protein abundance (adenosine triphosphate; concentration: 1mM): 1.23 ± 0.044
NP40-soluble protein abundance (adenosine triphosphate; concentration: 2mM): 1.22 ± 0.06
NP40-soluble protein abundance (adenosine triphosphate; concentration: 4mM): 1.29 ± 0.038
NP40-soluble protein abundance (adenosine triphosphate; concentration: 6mM): 1.25 ± 0.037
NP40-soluble protein abundance (adenosine triphosphate; concentration: 8mM): 1.3 ± 0.061
NP40-soluble protein abundance (adenosine triphosphate; concentration: 10mM): 1.26 ± 0.076

POFUT2 (UniProt Q9Y2G5)
NP40-soluble protein abundance (adenosine triphosphate; concentration: 1mM): 1 ± 0.037
NP40-soluble protein abundance (adenosine triphosphate; concentration: 2mM): 1.04 ± 0.019
NP40-soluble protein abundance (adenosine triphosphate; concentration: 4mM): 1.01 ± 0.012
NP40-soluble protein abundance (adenosine triphosphate; concentration: 6mM): 1.02 ± 0.04
NP40-soluble protein abundance (adenosine triphosphate; concentration: 8mM): 0.955 ± 0.029
NP40-soluble protein abundance (adenosine triphosphate; concentration: 10mM): 0.975 ± 0.017

UniProt Q9UL54-2
NP40-soluble protein abundance (adenosine triphosphate; concentration: 1mM): 1.29 ± 0.17
NP40-soluble protein abundance (adenosine triphosphate; concentration: 2mM): 1.54 ± 0.35
NP40-soluble protein abundance (adenosine triphosphate; concentration: 4mM): 1.57 ± 0.33
NP40-soluble protein abundance (adenosine triphosphate; concentration: 6mM): 1.67 ± 0.33
NP40-soluble protein abundance (adenosine triphosphate; concentration: 8mM): 1.63 ± 0.24
NP40-soluble protein abundance (adenosine triphosphate; concentration: 10mM): 1.69 ± 0.4

UniProt Q9Y224
NP40-soluble protein abundance (adenosine triphosphate; concentration: 1mM): 0.958 ± 0.053
NP40-soluble protein abundance (adenosine triphosphate; concentration: 2mM): 0.872 ± 0.031
NP40-soluble protein abundance (adenosine triphosphate; concentration: 4mM): 0.903 ± 0.092
NP40-soluble protein abundance (adenosine triphosphate; concentration: 6mM): 0.918 ± 0.12
NP40-soluble protein abundance (adenosine triphosphate; concentration: 8mM): 0.995 ± 0.011
NP40-soluble protein abundance (adenosine triphosphate; concentration: 10mM): 0.782 ± 0.18

NOB1 (UniProt Q9ULX3)
NP40-soluble protein abundance (adenosine triphosphate; concentration: 1mM): 1.07 ± 0.023
NP40-soluble protein abundance (adenosine triphosphate; concentration: 2mM): 1.06 ± 0.086
NP40-soluble protein abundance (adenosine triphosphate; concentration: 4mM): 1.03 ± 0.077
NP40-soluble protein abundance (adenosine triphosphate; concentration: 6mM): 1.07 ± 0.13
NP40-soluble protein abundance (adenosine triphosphate; concentration: 8mM): 1.08 ± 0.054
NP40-soluble protein abundance (adenosine triphosphate; concentration: 10mM): 1.05 ± 0.065

UniProt Q9Y2H0|Q9Y2H0-3|Q9Y2H0-1
Chain of UniProt Q9Y2H0 (Q9Y2H0 whole entry): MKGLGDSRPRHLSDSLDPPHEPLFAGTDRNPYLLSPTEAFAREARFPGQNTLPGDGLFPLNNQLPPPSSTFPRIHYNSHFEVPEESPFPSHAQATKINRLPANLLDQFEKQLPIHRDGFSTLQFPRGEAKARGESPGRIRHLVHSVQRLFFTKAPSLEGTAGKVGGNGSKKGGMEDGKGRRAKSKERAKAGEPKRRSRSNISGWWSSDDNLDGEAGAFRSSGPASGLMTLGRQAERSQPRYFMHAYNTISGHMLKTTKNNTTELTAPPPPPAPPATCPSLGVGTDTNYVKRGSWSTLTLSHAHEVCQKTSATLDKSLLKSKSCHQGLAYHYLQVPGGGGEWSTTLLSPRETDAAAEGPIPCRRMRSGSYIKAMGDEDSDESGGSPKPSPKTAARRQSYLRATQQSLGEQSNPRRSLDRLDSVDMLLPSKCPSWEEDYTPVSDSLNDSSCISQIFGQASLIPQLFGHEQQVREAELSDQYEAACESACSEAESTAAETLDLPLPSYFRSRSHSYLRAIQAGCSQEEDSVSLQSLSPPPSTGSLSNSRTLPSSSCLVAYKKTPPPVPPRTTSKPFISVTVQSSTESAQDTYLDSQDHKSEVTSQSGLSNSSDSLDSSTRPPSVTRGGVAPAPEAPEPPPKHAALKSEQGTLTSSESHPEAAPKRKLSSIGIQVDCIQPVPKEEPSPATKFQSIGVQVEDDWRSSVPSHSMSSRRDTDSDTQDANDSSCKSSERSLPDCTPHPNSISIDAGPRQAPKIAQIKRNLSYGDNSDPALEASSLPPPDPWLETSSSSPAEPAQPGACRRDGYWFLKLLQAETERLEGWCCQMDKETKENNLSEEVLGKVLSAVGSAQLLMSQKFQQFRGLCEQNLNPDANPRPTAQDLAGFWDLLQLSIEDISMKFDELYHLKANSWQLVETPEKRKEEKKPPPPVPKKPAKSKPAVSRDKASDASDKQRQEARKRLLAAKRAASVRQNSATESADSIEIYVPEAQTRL
NP40-soluble protein abundance (adenosine triphosphate; concentration: 1mM): 0.921 ± 0.038
NP40-soluble protein abundance (adenosine triphosphate; concentration: 2mM): 0.899 ± 0.068
NP40-soluble protein abundance (adenosine triphosphate; concentration: 4mM): 0.922 ± 0.045
NP40-soluble protein abundance (adenosine triphosphate; concentration: 6mM): 0.944 ± 0.025
NP40-soluble protein abundance (adenosine triphosphate; concentration: 8mM): 0.861 ± 0.093
NP40-soluble protein abundance (adenosine triphosphate; concentration: 10mM): 0.85 ± 0.052

UniProt Q9UPN4-2|Q9UPN4-3|I3L2J8|Q9UPN4
NP40-soluble protein abundance (adenosine triphosphate; concentration: 1mM): 1.15 ± 0.14
NP40-soluble protein abundance (adenosine triphosphate; concentration: 2mM): 1.18 ± 0.14
NP40-soluble protein abundance (adenosine triphosphate; concentration: 4mM): 1.35 ± 0.12
NP40-soluble protein abundance (adenosine triphosphate; concentration: 6mM): 1.45 ± 0.21
NP40-soluble protein abundance (adenosine triphosphate; concentration: 8mM): 1.47 ± 0.26
NP40-soluble protein abundance (adenosine triphosphate; concentration: 10mM): 1.7 ± 0.26

WDR3 (UniProt Q9UNX4)
Chain of UniProt Q9UNX4 (Q9UNX4 whole entry): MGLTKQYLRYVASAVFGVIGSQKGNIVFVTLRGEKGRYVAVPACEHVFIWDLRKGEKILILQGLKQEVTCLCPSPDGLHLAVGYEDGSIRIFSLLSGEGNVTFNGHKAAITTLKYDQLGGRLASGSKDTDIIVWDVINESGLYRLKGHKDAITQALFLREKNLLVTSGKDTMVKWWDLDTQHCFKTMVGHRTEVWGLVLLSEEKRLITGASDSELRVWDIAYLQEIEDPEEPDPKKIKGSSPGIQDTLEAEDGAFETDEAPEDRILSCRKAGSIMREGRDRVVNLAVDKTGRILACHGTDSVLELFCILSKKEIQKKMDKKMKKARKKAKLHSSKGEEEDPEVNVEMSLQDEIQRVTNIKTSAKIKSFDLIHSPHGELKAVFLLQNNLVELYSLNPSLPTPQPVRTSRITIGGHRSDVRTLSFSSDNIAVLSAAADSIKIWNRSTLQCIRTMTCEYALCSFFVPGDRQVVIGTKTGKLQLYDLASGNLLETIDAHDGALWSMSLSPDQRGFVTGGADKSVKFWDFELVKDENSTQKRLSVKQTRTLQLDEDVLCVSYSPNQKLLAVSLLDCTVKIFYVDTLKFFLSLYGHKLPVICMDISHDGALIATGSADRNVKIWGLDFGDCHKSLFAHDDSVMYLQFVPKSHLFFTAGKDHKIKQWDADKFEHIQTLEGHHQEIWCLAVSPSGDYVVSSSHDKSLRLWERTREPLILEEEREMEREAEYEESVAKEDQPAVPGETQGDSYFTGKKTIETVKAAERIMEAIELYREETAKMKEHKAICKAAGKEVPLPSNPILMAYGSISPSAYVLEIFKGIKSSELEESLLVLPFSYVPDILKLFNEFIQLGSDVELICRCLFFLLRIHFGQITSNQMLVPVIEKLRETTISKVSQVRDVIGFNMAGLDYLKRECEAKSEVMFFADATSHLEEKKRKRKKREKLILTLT
NP40-soluble protein abundance (adenosine triphosphate; concentration: 1mM): 1.28 ± 0.11
NP40-soluble protein abundance (adenosine triphosphate; concentration: 2mM): 1.46 ± 0.1
NP40-soluble protein abundance (adenosine triphosphate; concentration: 4mM): 1.82 ± 0.17
NP40-soluble protein abundance (adenosine triphosphate; concentration: 6mM): 1.97 ± 0.2
NP40-soluble protein abundance (adenosine triphosphate; concentration: 8mM): 2.23 ± 0.2
NP40-soluble protein abundance (adenosine triphosphate; concentration: 10mM): 2.34 ± 0.13

UniProt Q9UNF0|Q9UNF0-2
NP40-soluble protein abundance (adenosine triphosphate; concentration: 1mM): 0.963 ± 0.04
NP40-soluble protein abundance (adenosine triphosphate; concentration: 2mM): 0.952 ± 0.024
NP40-soluble protein abundance (adenosine triphosphate; concentration: 4mM): 0.927 ± 0.011
NP40-soluble protein abundance (adenosine triphosphate; concentration: 6mM): 0.954 ± 0.023
NP40-soluble protein abundance (adenosine triphosphate; concentration: 8mM): 0.895 ± 0.019
NP40-soluble protein abundance (adenosine triphosphate; concentration: 10mM): 0.9 ± 0.049

UniProt Q9Y639|Q9Y639-1|Q9Y639-3|Q9Y639-5
NP40-soluble protein abundance (adenosine triphosphate; concentration: 1mM): 0.919 ± 0.11
NP40-soluble protein abundance (adenosine triphosphate; concentration: 2mM): 0.888 ± 0.06
NP40-soluble protein abundance (adenosine triphosphate; concentration: 4mM): 0.938 ± 0.1
NP40-soluble protein abundance (adenosine triphosphate; concentration: 6mM): 0.926 ± 0.084
NP40-soluble protein abundance (adenosine triphosphate; concentration: 8mM): 0.896 ± 0.061
NP40-soluble protein abundance (adenosine triphosphate; concentration: 10mM): 0.851 ± 0.11

PARP4 (UniProt Q9UKK3)
NP40-soluble protein abundance (adenosine triphosphate; concentration: 1mM): 1.14 ± 0.017
NP40-soluble protein abundance (adenosine triphosphate; concentration: 2mM): 1.15 ± 0.12
NP40-soluble protein abundance (adenosine triphosphate; concentration: 4mM): 1.12 ± 0.083
NP40-soluble protein abundance (adenosine triphosphate; concentration: 6mM): 1.15 ± 0.14
NP40-soluble protein abundance (adenosine triphosphate; concentration: 8mM): 1.14 ± 0.042
NP40-soluble protein abundance (adenosine triphosphate; concentration: 10mM): 1.19 ± 0.085

LNPEP (UniProt Q9UIQ6)
Chain of UniProt Q9UIQ6 (Q9UIQ6 whole entry): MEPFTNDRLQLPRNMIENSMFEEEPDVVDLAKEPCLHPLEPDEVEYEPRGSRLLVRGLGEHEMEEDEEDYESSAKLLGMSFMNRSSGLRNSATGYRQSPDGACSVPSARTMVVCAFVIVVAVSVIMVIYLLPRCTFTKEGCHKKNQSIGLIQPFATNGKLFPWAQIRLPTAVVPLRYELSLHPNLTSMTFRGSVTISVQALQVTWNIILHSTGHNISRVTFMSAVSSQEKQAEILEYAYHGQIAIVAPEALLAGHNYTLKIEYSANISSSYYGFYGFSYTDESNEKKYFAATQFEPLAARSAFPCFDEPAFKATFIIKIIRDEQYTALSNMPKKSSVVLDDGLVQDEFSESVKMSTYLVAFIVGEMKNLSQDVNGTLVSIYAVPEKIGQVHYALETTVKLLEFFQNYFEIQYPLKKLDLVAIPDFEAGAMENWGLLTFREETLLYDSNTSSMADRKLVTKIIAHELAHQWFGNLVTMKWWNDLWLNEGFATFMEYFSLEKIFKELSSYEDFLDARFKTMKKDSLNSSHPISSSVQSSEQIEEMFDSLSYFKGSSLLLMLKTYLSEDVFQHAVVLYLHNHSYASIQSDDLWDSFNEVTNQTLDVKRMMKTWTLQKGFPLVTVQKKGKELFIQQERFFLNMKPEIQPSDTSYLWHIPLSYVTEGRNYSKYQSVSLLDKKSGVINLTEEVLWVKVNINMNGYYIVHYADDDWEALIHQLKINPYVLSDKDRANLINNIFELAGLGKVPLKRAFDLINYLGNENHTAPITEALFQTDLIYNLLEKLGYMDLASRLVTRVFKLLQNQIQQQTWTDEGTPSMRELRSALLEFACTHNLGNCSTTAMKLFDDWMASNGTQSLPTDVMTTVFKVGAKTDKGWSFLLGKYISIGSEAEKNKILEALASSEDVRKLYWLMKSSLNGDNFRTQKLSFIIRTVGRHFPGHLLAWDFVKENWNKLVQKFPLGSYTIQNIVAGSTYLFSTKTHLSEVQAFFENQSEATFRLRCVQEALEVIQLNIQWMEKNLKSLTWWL
NP40-soluble protein abundance (adenosine triphosphate; concentration: 1mM): 0.914 ± 0.015
NP40-soluble protein abundance (adenosine triphosphate; concentration: 2mM): 0.937 ± 0.021
NP40-soluble protein abundance (adenosine triphosphate; concentration: 4mM): 0.909 ± 0.022
NP40-soluble protein abundance (adenosine triphosphate; concentration: 6mM): 0.918 ± 0.035
NP40-soluble protein abundance (adenosine triphosphate; concentration: 8mM): 0.882 ± 0.045
NP40-soluble protein abundance (adenosine triphosphate; concentration: 10mM): 0.872 ± 0.038

TRPV2 (UniProt Q9Y5S1)
Chain of UniProt Q9Y5S1 (Q9Y5S1 whole entry): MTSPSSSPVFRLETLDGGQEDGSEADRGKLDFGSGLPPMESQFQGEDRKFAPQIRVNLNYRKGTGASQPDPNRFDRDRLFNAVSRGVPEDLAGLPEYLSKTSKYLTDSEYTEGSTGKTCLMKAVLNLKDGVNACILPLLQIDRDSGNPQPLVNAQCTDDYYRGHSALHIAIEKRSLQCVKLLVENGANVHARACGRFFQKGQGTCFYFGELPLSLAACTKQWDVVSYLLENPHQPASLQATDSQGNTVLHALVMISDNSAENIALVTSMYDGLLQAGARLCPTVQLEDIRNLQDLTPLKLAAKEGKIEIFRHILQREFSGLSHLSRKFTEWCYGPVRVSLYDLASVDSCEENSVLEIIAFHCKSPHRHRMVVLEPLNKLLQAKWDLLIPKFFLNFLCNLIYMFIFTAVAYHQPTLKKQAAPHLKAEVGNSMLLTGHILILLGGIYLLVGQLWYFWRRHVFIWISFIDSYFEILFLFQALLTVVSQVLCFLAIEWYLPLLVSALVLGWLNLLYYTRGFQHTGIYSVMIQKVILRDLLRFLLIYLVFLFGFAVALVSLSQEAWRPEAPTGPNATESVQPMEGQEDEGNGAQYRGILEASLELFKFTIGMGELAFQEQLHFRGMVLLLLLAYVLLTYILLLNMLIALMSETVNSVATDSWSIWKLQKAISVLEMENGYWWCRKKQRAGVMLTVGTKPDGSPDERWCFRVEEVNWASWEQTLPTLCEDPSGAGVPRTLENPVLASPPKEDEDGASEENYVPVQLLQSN
NP40-soluble protein abundance (adenosine triphosphate; concentration: 1mM): 1.02 ± 0.076
NP40-soluble protein abundance (adenosine triphosphate; concentration: 2mM): 1.02 ± 0.073
NP40-soluble protein abundance (adenosine triphosphate; concentration: 4mM): 0.999 ± 0.03
NP40-soluble protein abundance (adenosine triphosphate; concentration: 6mM): 0.955 ± 0.0051
NP40-soluble protein abundance (adenosine triphosphate; concentration: 8mM): 0.965 ± 0.048
NP40-soluble protein abundance (adenosine triphosphate; concentration: 10mM): 0.976 ± 0.023

UniProt Q9UPN7
Chain of UniProt Q9UPN7 (Q9UPN7 whole entry): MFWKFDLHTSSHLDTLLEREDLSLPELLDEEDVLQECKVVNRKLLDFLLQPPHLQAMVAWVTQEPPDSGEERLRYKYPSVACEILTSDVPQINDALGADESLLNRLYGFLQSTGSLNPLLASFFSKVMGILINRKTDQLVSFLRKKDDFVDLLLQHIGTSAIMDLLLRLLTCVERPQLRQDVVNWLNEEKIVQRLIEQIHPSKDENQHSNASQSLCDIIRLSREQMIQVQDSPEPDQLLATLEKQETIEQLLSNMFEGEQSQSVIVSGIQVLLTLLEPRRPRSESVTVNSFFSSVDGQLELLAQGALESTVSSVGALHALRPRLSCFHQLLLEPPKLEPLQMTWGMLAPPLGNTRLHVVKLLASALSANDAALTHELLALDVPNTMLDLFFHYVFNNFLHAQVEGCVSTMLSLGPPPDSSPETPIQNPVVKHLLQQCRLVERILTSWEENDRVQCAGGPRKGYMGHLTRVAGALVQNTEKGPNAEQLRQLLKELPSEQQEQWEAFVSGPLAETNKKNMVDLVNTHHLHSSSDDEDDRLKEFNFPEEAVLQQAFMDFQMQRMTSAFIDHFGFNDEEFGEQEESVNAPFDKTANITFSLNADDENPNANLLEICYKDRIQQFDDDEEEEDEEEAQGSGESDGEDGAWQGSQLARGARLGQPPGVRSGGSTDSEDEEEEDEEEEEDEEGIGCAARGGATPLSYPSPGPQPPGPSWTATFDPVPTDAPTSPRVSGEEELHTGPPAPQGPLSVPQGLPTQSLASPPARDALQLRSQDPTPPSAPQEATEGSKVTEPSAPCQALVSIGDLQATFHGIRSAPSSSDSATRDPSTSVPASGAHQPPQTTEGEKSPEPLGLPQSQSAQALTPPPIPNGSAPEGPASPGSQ
NP40-soluble protein abundance (adenosine triphosphate; concentration: 1mM): 0.945 ± 0.014
NP40-soluble protein abundance (adenosine triphosphate; concentration: 2mM): 0.941 ± 0.046
NP40-soluble protein abundance (adenosine triphosphate; concentration: 4mM): 0.941 ± 0.029
NP40-soluble protein abundance (adenosine triphosphate; concentration: 6mM): 0.917 ± 0.041
NP40-soluble protein abundance (adenosine triphosphate; concentration: 8mM): 0.924 ± 0.018
NP40-soluble protein abundance (adenosine triphosphate; concentration: 10mM): 0.93 ± 0.037

ACAD8 (UniProt Q9UKU7)
NP40-soluble protein abundance (adenosine triphosphate; concentration: 1mM): 1.01 ± 0.049
NP40-soluble protein abundance (adenosine triphosphate; concentration: 2mM): 1 ± 0.064
NP40-soluble protein abundance (adenosine triphosphate; concentration: 4mM): 0.988 ± 0.033
NP40-soluble protein abundance (adenosine triphosphate; concentration: 6mM): 0.961 ± 0.058
NP40-soluble protein abundance (adenosine triphosphate; concentration: 8mM): 0.983 ± 0.029
NP40-soluble protein abundance (adenosine triphosphate; concentration: 10mM): 0.99 ± 0.038

B1AL05|H0Y6Y8|H0YBU8|Q8N983|Q8N983-2|Q8N983-3|Q8N983-4|Q8N983-6|Q8N983-7 (UniProt Q8N983)
NP40-soluble protein abundance (guanosine triphosphate; concentration: 0.1mM): 1.08 ± 0.21
NP40-soluble protein abundance (guanosine triphosphate; concentration: 0.5mM): 1.07 ± 0.17
NP40-soluble protein abundance (guanosine triphosphate; concentration: 1mM): 1.37 ± 0.45
NP40-soluble protein abundance (guanosine triphosphate; concentration: 2mM): 1.75 ± 0.66
NP40-soluble protein abundance (guanosine triphosphate; concentration: 4mM): 1.71 ± 0.69
NP40-soluble protein abundance (guanosine triphosphate; concentration: 6mM): 1.57 ± 0.65
NP40-soluble protein abundance (guanosine triphosphate; concentration: 8mM): 1.38 ± 0.47
NP40-soluble protein abundance (guanosine triphosphate; concentration: 10mM): 1.59 ± 0.65
